High-throughput results deposited in PubChem BioAssay by Center for Chemical Genomics, University of Michigan.
Dicer inh: inhibitors of Dicer pre-microRNA processing, primary screen, biochemical, cat-ELCCA, chemiluminescence. Endoribonuclease Dicer (Homo sapiens), Q9UPY3. cat-ELCCA pre-miR-21 Dicer processing; hits give high values. z-score at 25 µM. 47,000 tested, 6% active. AID 1347074, 2019; in the data active = z-score above about 3, passing the limit was not always enough;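 note: plate controls were vehicle for no effect and no enzyme for full effect; higher signal means more uncleaved substrate so more Dicer inhibition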
* = called active by the depositor. This excerpt belongs to a sample that is enriched for hits.

SMILES | Dicer inh
CC(C(=O)NNC(=O)C(C)(C)C)n1nnc(-c2cc(C(F)(F)F)cc(C(F)(F)F)c2)n1 (stereo not drawn) | 3.8*
Cc1ccc(-c2cc(C(=O)O)c3ccccc3n2)s1 | -0.52
CCCCCOC(=O)C(C)Sc1n[nH]c(=O)[nH]c1=O (stereo not drawn) | 0.15
Cn1c(=O)n(Cc2ccccc2Br)c2ccccc21 | 2.5
O=C(CS(=O)(=O)c1ccc(C(F)(F)F)cn1)NNC(=O)Nc1ccccc1 | 0.12
COc1ccc(C2Nc3ccccc3NC3=C2C(=O)CC(c2ccccc2)C3)cc1O (stereo not drawn) | 1.5
COc1ccccc1-c1c(C(F)(F)F)oc2c(CN3CCOCC3)c(O)ccc2c1=O | -4.1
CCC(=O)Oc1ccc2c(=O)c(Oc3ccccc3Br)coc2c1 | 4.3*
Cc1ccc(S(=O)(=O)Nc2ccc(C)cc2C)cc1 | 1.6
CSc1nnc(SCC(=O)N2CCC(C(F)(F)F)CC2)s1 | 0.92
O=C(CSc1nc2ccccc2nc1N1CCCC1)N1CCN(C2CCCCC2)CC1 | 3*
Nc1nnc(SCC(=O)Nc2ccccc2)s1 | 6
Cc1nn2c(c1-c1ccccc1)N=C(c1ccco1)CC2c1ccco1 (stereo not drawn) | 3.3*
O=S(=O)(c1ccc(Cl)cc1)c1nc(-c2cccc(Br)c2)oc1N1CCOCC1 | 0.48
Cc1nnc2n1NC(c1ccc(Cl)cc1)C(C(=O)N1CCCCC1)S2 (stereo not drawn) | -1.6
COC(=O)C1=C(C)NC2=C(C(=O)CC(c3ccc(OC)cc3)C2)C1c1ccc(OC)cc1 (stereo not drawn) | -1.5
O=C1OC(Nc2ccccc2Sc2ccc(Cl)cc2[N+](=O)[O-])c2ccccc21 (stereo not drawn) | 0.08
C=CCn1c(NCc2cc(Cl)ccc2O)nc2ccccc21 | 3.9*
COc1cccc(/C=C2\N=C(SC)SC2=O)c1OCc1ccccc1 | 0.49
C=CCOC(=O)C1=C(C)NC2=C(C(=O)CC(C)(C)C2)C1c1ccc(OC(C)=O)cc1 (stereo not drawn) | -0.25
O=C(c1nn2c(c1Cl)NC(c1cccs1)CC2C(F)(F)F)N1CCCc2ccccc21 (stereo not drawn) | 2.8
Cn1c(=O)c2c(nc(NCC3CCCO3)n2C)n(C)c1=O (stereo not drawn) | -0.09
Cc1c(C)c(C)c(S(=O)(=O)/N=C/N(C)C)c(C)c1C | -0.48
Cc1cc(C)c(C(=O)CC2(O)C(=O)Nc3ccc(Cl)cc32)c(C)c1 (stereo not drawn) | 4.6*
CNS(=O)(=O)c1ccc(C)c(-c2nnc3c4ccccc4c(C)nn23)c1 | 4.5*
SMILES | Dicer inh
O=S(=O)(CS(=O)(=O)Oc1ccc(Cl)cc1Cl)Oc1ccc(Cl)cc1Cl | 2.3
CCOC(=O)c1sc(NC(=O)C2CCCO2)c(C(=O)OCC)c1C (stereo not drawn) | -0.87
Cc1cc2cc(N(C(=O)c3ccncc3)S(=O)(=O)c3cc(C)c(C)cc3C)ccc2o1 | -0.81
Cc1nc2ccc([N+](=O)[O-])cc2nc1C | -0.66
CC1=C(C(=O)OCC2CCCO2)C(c2cccc(C)c2)C2=C(CCCC2=O)N1 (stereo not drawn) | 0.61
O=C(c1ccco1)c1cn(CCOc2ccc(F)cc2)c2ccccc12 | 1.6
Cc1ccc2ncnc(Nc3ccc(Cl)cc3)c2c1 | -0.33
Cc1cc(/C=C2\N=COC2=O)ccc1C(F)(F)F | 4.1*
Cc1ccnc(NS(=O)(=O)c2ccc(N3C(=O)C4CCCCC4C3=O)cc2)n1 (stereo not drawn) | 8.1*
COC(=O)C1=C(C)NC(C)=C(C(=O)OC(C)C)C1c1cccc2nonc12 (stereo not drawn) | -0.72
CCCOC(=O)C1=C(C)NC2=C(C(=O)CC(c3cccs3)C2)C1c1coc2ccc(C)cc2c1=O (stereo not drawn) | -0.42
CCOc1cc(S(=O)(=O)n2ccnc2C(C)C)ccc1Cl | -0.48
Cc1ccc(OCCSc2nc3ccccc3o2)cc1 | -1.5
Cc1ccc(CSc2n[nH]c(C(F)(F)F)n2)cc1 | 1.8
CCCN1C(=O)C(=O)c2ccccc21 | -0.36
CCCCCCCn1cnc2c(sc3nc4c(cc32)COC(C)(C)C4)c1=O | 1.5
Cc1cc(=O)oc2cc(OS(=O)(=O)c3cc(Cl)c(Cl)cc3Cl)c(Cl)cc12 | 2.9
CCCCC(CC)C(=O)Nc1nc2ccc(S(C)(=O)=O)cc2s1 (stereo not drawn) | 4.8*
O=C1C(=O)N(c2cccnc2)C(c2ccccc2F)/C1=C(\O)c1ccc(Cl)cc1 (stereo not drawn) | 1.2
Cc1ccc(S(=O)(=O)Nc2ccc(C)cc2NS(=O)(=O)c2ccc(F)cc2)cc1 | 4.6*
Cc1ccn2cc(-c3cccc(S(=O)(=O)N(C)C)c3)nc2c1 | 0.25
Cc1ccc(CN2C(=O)c3oc4ccc(F)cc4c(=O)c3C2c2ccc(O)cc2)cc1 (stereo not drawn) | 0.85
Fc1ccc(C2C3CCc4ccccc4C3=NN2C(=S)NC2CCCCC2)cc1 (stereo not drawn) | 0.02
O=C(N/N=C/C=C/c1ccccc1)N/N=C/C=C/c1ccccc1 | -0.35
Cc1onc(-c2c(Cl)cccc2Cl)c1C(=O)N1CCCC1c1ccc(F)cc1 (stereo not drawn) | 10
SMILES | Dicer inh
Cc1ccc(-c2cc3ncc4c(n3n2)-c2cc(F)ccc2OC4)cc1 | -2.1
COc1ccc2[nH]c3c(c2c1)CCn1c-3nc2sc3c(c2c1=O)CCCCC3 | 0.69
COc1ccccc1-c1nc(-c2ccc(-c3ccc(C)cc3)nc2OC)no1 | -0.1
CCOc1cc(-c2cc(=O)c3ccccc3o2)ccc1O | -0.81
CN(C)c1ccc(-c2nc3cc(N)ccc3o2)cc1 | 3.4*
C=CCc1c(C)nc(SCC(=O)C(C)(C)C)[nH]c1=O | 0.26
CC(C)OC(=O)CSc1n[nH]c(=O)[nH]c1=O | 4.3
CC1CCCCC1N1CN=C(Nc2nc3ccccc3s2)NC1 (stereo not drawn) | 3.8*
O=C(COc1ccc(Cl)cc1)N(Cc1cccs1)C1CCS(=O)(=O)C1 (stereo not drawn) | 0.47
Cc1ccc(S(=O)(=O)NC2=NCN(CCc3ccccc3)CN2)cc1 | -1.2
Cc1cc2n(n1)C(c1ccsc1)Nc1c(C)cccc1-2 (stereo not drawn) | -0.46
O=[N+]([O-])c1ccccc1Sc1c(-c2ccccc2)nc2ccccn12 | -0.26
CCOc1ccsc1-c1nnc(-c2ccc([N+](=O)[O-])cc2)o1 | -1.6
CN1CCN(c2ccccc2/C=N\Nc2ncc(C(F)(F)F)cc2Cl)CC1 | 1.2
O=C(Nc1csc(-c2ccc(Cl)cc2)c1)c1cccnc1Oc1ccc(Cl)cc1 | -1.2
CCCS(=O)(=O)c1csc(C(=O)OC)c1N | -0.99
CCCCC(=O)Nc1sc2c(c1C(=O)OCC)CC(C)(C)OC2 | -0.37
CCOC(=O)C1=C(C)Nc2nnnn2C1c1ccccn1 (stereo not drawn) | 2.3
COc1cccc(C(Nc2ccccn2)c2ccc3ccc(C)nc3c2O)c1OC (stereo not drawn) | 0.22
CSc1nnc(-c2ccc(S(=O)(=O)n3nc(C)cc3C)s2)n1C | 0.26
O=C(Oc1ccc(Cl)c2cccnc12)c1cccnc1 | 3.5*
O=C1Nc2ccccc2/C1=C/c1cnc(-c2ccccc2)[nH]1 | 3.3*
COc1ccc(CN2C(=O)c3oc4ccc(Br)cc4c(=O)c3C2c2ccc(O)cc2)cc1 (stereo not drawn) | 1.1
COC(OC)c1nc(SCC(=O)Nc2cccc(Cl)c2)ncc1C(=O)O | -2.1
COc1ccc(Nc2nc(-c3cccnc3)nc3ccccc23)cc1 | -1.2
SMILES | Dicer inh
Cc1ccc(CSC2=NCC(C)N2)cc1 (stereo not drawn) | 3.2*
COC(=O)c1cc(=O)nc2sccn12 | 2.2
COC(=O)C1=C(C)NC2=C(C(=O)CCC2)C1c1cccc(Br)c1 (stereo not drawn) | -0.4
Cc1nccn1CC(O)COc1ccccc1 (stereo not drawn) | 2.1
CC1=C(C(=O)Nc2cccc(C)n2)C(c2cccc(Br)c2)C2=C(CC(C)(C)CC2=O)N1 (stereo not drawn) | 4.8*
O=C1Nc2ccccc2/C1=C/c1ccc(CN2C(=O)c3ccccc3C2=O)o1 | -0.74
COc1ccc(Br)cc1C1C(C#N)=C(N)Oc2cc(O)ccc21 (stereo not drawn) | 0.58
